# Activity calls are given as the source filed them.
# Assays:
# [1] = small molecules captured by biotinylated probe aFSTL3 – biochemical, small-molecule microarray, fluorescence 635/667, stem cell growth factor project, primary screen (AID 1064); conditions: higher = more signal;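 also: measures binding of the biotinylated anti-FSTL3 antibody to printed compounds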
# [2] = binders from COS7 lysate, DM2A8 probe, primary screen, torsin A project, cell lysate, small-molecule microarray, fluorescence 635/667 (AID 1065); conditions: higher = more signal, COS7 lysate expressing mutant human TOR1A
# [3] = small molecules captured by biotinylated probe aFGF2 – biochemical, small-molecule microarray, fluorescence 635/667, stem cell growth factor project, primary screen (AID 1067); conditions: higher = more signal;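 also: measures binding of biotinylated aFGF2 protein to printed compounds on slides; z-score merges feature fluorescence and signal-to-noise across triplicate slides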
# [4] = small molecules captured by biotinylated probe aFGF10 – biochemical, small-molecule microarray, fluorescence 635/667, stem cell growth factor project, primary screen (AID 1071); conditions: higher = more signal;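 also: score merges 667 nm spot intensity and signal to noise from triplicate slides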
# [5] = molecular target: Neurogenic locus notch homolog protein 2 (Homo sapiens) (UniProt Q04721); test: small molecules binding Notch2 protein – biochemical, small-molecule microarray, 635 nm fluorescence, stem cell growth factors, primary screen (AID 1073); conditions: higher = more signal
# Neurogenic locus notch homolog protein 2 (Homo sapiens), sequence (Q04721 whole entry, looked up, canonical isoform): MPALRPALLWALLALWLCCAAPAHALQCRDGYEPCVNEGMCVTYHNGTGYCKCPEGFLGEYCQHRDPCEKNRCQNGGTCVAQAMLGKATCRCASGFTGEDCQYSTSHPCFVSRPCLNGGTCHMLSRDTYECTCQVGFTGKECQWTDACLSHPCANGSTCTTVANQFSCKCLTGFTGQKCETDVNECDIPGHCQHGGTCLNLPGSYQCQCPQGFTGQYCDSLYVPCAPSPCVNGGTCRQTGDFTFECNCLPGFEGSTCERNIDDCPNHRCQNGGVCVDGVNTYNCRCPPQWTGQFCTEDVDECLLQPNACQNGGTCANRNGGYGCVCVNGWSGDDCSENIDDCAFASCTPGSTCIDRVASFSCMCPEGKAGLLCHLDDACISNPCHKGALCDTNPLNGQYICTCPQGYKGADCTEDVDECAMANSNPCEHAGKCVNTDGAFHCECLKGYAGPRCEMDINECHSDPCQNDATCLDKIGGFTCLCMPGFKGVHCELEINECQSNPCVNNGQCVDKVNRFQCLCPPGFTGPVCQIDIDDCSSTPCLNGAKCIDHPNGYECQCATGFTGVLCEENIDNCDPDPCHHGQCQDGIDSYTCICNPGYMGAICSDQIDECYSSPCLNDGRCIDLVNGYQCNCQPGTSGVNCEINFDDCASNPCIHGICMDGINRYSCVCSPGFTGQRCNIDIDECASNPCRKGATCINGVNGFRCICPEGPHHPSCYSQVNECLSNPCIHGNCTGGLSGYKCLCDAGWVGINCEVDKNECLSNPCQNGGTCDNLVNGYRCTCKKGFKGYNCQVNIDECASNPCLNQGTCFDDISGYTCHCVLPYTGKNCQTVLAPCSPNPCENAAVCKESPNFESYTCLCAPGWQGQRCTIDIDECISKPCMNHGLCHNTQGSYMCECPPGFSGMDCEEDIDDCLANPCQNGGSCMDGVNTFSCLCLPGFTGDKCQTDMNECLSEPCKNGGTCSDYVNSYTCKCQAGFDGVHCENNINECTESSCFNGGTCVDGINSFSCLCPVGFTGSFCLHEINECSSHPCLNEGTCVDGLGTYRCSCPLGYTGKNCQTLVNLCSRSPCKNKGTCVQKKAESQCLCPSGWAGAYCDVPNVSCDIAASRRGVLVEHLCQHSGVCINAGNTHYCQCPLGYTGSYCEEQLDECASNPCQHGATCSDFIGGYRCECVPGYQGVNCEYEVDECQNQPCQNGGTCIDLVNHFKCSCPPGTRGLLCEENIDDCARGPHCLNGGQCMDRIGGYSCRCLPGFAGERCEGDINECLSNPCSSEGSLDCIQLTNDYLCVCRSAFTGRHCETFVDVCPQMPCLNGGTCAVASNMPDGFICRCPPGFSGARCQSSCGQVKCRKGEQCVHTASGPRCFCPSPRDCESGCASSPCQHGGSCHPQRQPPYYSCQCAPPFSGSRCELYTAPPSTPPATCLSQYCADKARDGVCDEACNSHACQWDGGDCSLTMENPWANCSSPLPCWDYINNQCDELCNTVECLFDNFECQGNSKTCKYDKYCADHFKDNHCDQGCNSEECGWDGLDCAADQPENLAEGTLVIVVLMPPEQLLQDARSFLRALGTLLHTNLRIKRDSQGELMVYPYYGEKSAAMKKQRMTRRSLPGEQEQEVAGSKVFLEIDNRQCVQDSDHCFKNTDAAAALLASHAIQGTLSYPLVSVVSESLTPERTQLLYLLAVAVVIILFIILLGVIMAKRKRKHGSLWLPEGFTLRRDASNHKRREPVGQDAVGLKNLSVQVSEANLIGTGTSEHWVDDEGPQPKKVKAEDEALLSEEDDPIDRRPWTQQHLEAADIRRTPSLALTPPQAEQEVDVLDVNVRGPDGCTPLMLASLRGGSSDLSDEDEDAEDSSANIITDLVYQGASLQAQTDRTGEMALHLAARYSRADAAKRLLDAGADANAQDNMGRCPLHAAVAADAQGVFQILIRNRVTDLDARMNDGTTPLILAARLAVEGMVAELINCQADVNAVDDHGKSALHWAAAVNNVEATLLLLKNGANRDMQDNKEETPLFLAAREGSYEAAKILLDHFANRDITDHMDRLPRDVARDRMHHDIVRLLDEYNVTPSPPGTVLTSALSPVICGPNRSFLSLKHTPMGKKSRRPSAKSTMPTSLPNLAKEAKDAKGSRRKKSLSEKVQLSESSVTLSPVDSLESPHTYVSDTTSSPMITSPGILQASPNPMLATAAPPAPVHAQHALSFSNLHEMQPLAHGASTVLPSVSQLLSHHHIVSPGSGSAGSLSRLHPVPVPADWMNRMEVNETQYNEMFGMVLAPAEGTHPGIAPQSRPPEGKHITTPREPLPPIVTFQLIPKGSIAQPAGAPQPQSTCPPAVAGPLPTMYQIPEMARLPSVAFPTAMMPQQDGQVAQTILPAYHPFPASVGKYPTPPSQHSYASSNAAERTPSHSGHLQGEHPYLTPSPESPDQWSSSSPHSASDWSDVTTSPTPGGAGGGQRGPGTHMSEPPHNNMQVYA
# [6] = molecular target: Pro-neuregulin-1, membrane-bound isoform (Homo sapiens) (UniProt Q02297); test: small molecules binding neuregulin-1 protein – biochemical, small-molecule microarray, fluorescence 635/667, psychiatric disease protein project, primary screen (AID 1075); conditions: NRG1 binding, 635 nm fluorescence, higher = more signal;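 also: score combines 667 nm spot fluorescence with signal to noise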
# Pro-neuregulin-1, membrane-bound isoform (Homo sapiens), sequence (Q02297 whole entry, looked up, the tested form may be a part, canonical isoform): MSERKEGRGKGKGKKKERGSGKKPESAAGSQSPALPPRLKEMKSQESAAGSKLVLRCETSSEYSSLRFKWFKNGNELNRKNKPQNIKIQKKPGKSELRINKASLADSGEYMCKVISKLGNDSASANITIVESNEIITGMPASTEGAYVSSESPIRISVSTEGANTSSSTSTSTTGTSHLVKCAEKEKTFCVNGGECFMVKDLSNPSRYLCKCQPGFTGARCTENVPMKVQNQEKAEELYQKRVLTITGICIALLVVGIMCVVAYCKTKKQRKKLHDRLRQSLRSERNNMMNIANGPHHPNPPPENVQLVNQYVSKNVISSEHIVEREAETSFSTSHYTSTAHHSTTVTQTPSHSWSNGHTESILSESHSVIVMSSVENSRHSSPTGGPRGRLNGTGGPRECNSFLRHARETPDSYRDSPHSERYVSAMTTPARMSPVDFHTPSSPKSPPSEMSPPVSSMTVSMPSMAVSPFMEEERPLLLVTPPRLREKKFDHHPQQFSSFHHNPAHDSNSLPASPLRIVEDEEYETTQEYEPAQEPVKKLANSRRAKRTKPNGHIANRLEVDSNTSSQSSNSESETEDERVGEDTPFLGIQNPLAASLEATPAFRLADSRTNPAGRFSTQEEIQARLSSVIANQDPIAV
# [7] = system: Neuregulin-1 EGF-like domain; test: small molecules binding NRG1 EGF domain – biochemical, small-molecule microarray, 635 nm fluorescence, primary screen (AID 1081); conditions: higher = more signal;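 also: binding of the protein to compounds printed on small-molecule microarray slides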
# [8] = FRG1 expression reporter modulators in myotubes – cell-based, C2C12 myotubes, firefly/Renilla luciferase, luminescence, FRG1 inhibition for FSHD, primary screen (AID 1084); conditions: FRG1 promoter luciferase, higher = more signal, called active from +8 up or from −8 down
# [9] = small molecules captured by biotinylated probe aFST – biochemical, small-molecule microarray, fluorescence 635/667, stem cell growth factor project, primary screen (AID 1086); conditions: higher = more signal;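 also: score merges 667 nm fluorescence with signal-to-noise of each printed compound spot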
# [10] = binders of probe aHhip on microarray, primary screen, stem cell growth factor project, biochemical, small-molecule microarray, fluorescence 635/667 (AID 1087); conditions: higher = more signal;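 also: score merges spot fluorescence at 667nm with spot signal to noise ratio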
# [11] = system: PRMT1 (protein arginine N-methyltransferase 1); test: small molecules binding arginine methyltransferase PRMT1 – biochemical, small-molecule microarray, 635 nm fluorescence, primary screen (AID 1088); conditions: higher = more signal;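 also: binding of Prmt1 protein to compounds spotted on small-molecule microarray slides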
# [12] = growth effects on S. cerevisiae YJM789 – YJM789 clinical isolate, OD600, 24 h, basal, primary screen (AID 1089); conditions: higher = more signal, called active from +8 up or from −8 down;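 also: growth of clinical yeast isolate S. cerevisiae YJM 789 seeded 1000 cells per well; test concentration not given here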
# [13] = S. pombe growth modifiers, basal conditions – strain 972, OD600, 24 h, no modulator, primary screen (AID 1090);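 also: basal condition with compound alone and no growth modifier present; test concentration not given here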; conditions: S. pombe 972 growth, higher = more signal, called active from +8 up or from −8 down
# [14] = budding yeast growth modifiers under rapamycin – strain BY4716, OD600, 96 h, primary screen (AID 1091); also: test concentration not given here; conditions: S. cerevisiae BY4716 + rapamycin, higher = more signal, called active from +8 up or from −8 down
# [15] = molecular target: Torsin-1A-interacting protein 2 (Homo sapiens) (UniProt Q8NFQ8); test: small molecules binding lysate-expressed LULL1 – cell lysate, human LULL1 lysate, 635/667 nm fluorescence, primary screen (AID 1092); conditions: small-molecule microarray, hLULL1 lysate binding, 635 nm fluorescence; higher = more signal;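 also: probe is lysate of COS7 cells overexpressing human LULL1; score merges per-feature 667 nm fluorescence with signal-to-noise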
# Torsin-1A-interacting protein 2 (Homo sapiens), sequence (Q8NFQ8 whole entry, looked up): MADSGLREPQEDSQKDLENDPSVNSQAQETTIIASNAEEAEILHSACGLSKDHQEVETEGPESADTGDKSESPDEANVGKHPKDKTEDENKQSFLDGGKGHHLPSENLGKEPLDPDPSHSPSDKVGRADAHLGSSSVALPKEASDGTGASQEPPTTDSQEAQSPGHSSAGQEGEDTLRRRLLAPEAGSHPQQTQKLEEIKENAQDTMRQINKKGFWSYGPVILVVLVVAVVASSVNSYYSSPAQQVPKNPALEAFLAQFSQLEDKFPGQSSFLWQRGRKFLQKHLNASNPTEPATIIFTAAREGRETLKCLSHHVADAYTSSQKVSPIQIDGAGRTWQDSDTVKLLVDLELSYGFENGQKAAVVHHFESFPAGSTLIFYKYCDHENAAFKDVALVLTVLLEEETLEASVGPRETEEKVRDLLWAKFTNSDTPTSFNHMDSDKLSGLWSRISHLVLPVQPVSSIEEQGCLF
# [16] = optical density change of DRC41 E. coli – strain DRC41, OD650, 24 h, E. coli filamentation project, primary screen (AID 1093);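 also: MC1000 strain lacking acrAB efflux and sulA so SOS filamentation is blocked; test concentration not given here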; conditions: E. coli DRC41 growth, higher = more signal, called active from +8 up or from −8 down
# [17] = probe aLefty2 binding to arrayed compounds – biochemical, biotinylated probe, 635/667 nm fluorescence, primary screen (AID 1094); conditions: small-molecule microarray, higher = more signal;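 also: score merges spot fluorescence near 667 nm with spot signal-to-noise ratio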
# [18] = system: Noggin (protein binding on small-molecule microarray); test: small molecules binding Noggin protein – biochemical, 635/667 nm fluorescence, primary screen (AID 1095); conditions: 635 nm fluorescence, higher = more signal;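 also: score merges 667 nm feature fluorescence with signal to noise over triplicate slides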
# [19] = molecular target: Neurogenic locus notch homolog protein 3 (Homo sapiens) (UniProt Q9UM47); test: small molecules binding NOTCH3 protein – biochemical, 635/667 nm fluorescence, primary screen (AID 1096); conditions: small-molecule microarray, 635 nm fluorescence, higher = more signal
# [20] = probe aEGFR binding to arrayed compounds – biochemical, biotinylated probe, 635/667 nm fluorescence, primary screen (AID 1097); conditions: small-molecule microarray, higher = more signal;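 also: probe is a biotinylated anti-EGFR antibody binding compounds printed on slides; score combines fluorescence near 667 nm and signal to noise of each spot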
Compound,composite z-score [1],composite z-score [2],composite z-score [3],composite z-score [4],composite z-score [5],composite z-score [6],composite z-score [7],z-score [8],composite z-score [9],composite z-score [10],composite z-score [11],z-score [12],z-score [13],z-score [14],composite z-score [15],z-score [16],composite z-score [17],composite z-score [18],composite z-score [19],composite z-score [20]
Cc1ccc(S[C@]2(C(=O)NCCN3CCOCC3)CC(=O)N(Cc3ccccc3C(F)(F)F)[C@@H]2c2ccc(CO)cc2I)cc1,0.273,-0.245,-0.0876,-0.36,-0.103,2.09,1.23,-0.883 (inactive),-0.295,-0.236,0.783,-1.57 (inactive),-4.24 (inactive),0.176 (inactive),1.2,-0.28 (inactive),-0.145,-0.586,-0.689,-0.233
O=C1O[C@@H](c2ccccc2)[C@@H](c2ccccc2)N2[C@@H](c3ccccc3OCCO)[C@]3(C(=O)Nc4ccc(C#CC5=CCCCC5)cc43)[C@@H](C(=O)NC[C@H](O)c3ccccc3)[C@H]12,-0.595,2.06,0.0296,0.648,0.948,1.42,1.01,-0.279 (inactive),0.517,-0.0391,1.55,1.03 (inactive),0.112 (inactive),3.61 (inactive),2.38,1.38 (inactive),-0.273,0.988,1.11,-0.0371
NCCCCCCNC(=O)[C@H]1C[C@H]2C(=O)N[C@@H](Cc3ccccc3)C(=O)N2[C@H]1c1ccc(O)cc1,0.465,0.399,-0.0334,0.0116,0.421,1.34,1.18,1.1 (inactive),0.377,-0.196,1.11,-1.8 (inactive),-0.599 (inactive),-1.24 (inactive),2.45,0.933 (inactive),-0.0824,1.07,0.272,-0.0685
COCCOC(=O)N1C(=O)[C@@]2(c3cc(C#CC4(O)CCCCCC4)ccc31)[C@H](C(=O)N1CCCCCCC1)[C@H]1C(=O)O[C@H](c3ccccc3)[C@H](c3ccccc3)N1[C@@H]2c1ccc(OCCO)cc1,3.43,1.62,0.79,1.2,1.26,2.18,1.24,-3.21 (inactive),3.29,1.77,1.53,0.474 (inactive),0.638 (inactive),2.39 (inactive),3.7,1.82 (inactive),1.77,1.89,1.03,0.757
CC(C)C(CO)N1C(=O)[C@]2(C)C3C(=O)OCCC/C=C\[C@H]3OC23C=CCN(c2ccc(Cl)cc2)C(=O)[C@@H]13 (stereo not given in full),0.0972,-0.481,-0.101,-0.17,-0.689,0.344,1.11,0.0186 (inactive),0.0043,-0.0994,0.88,-0.579 (inactive),-1.14 (inactive),-0.268 (inactive),3.28,-0.718 (inactive),-0.0458,-0.608,0.0253,-0.155
C=CC[C@@H](OC(=O)Nc1ccc(OC)cc1)c1ccc(OCCO)cc1,0.767,-1.54,-0.131,-0.805,-2.39,-0.682,0.0481,5.78 (inactive),-1.25,0.0722,-0.424,-0.348 (inactive),-3.59 (inactive),0.126 (inactive),-0.0818,0.743 (inactive),-0.0304,-0.929,-0.801,-0.338
O=C(CS)NCCCCCCNC(=O)[C@@H]1C[C@@H]2C(=O)N3CCC[C@H]3C(=O)N2[C@@H]1c1cccc(OCCO)c1,0.145,0.804,0.109,0.256,0.407,1.28,0.911,1.05 (inactive),-0.022,-0.0645,1.35,-1.69 (inactive),0.335 (inactive),-0.365 (inactive),2.35,1.2 (inactive),0.177,0.488,1,0.0195
CN1C(=O)[C@@]2(CCS(=O)(=O)c3ccccc3)N=C(c3ccc(OCCCO)cc3)O[C@H]2c2ccccc21,0.185,0.394,-0.102,0.832,1.45,1.59,1.34,-3.84 (inactive),1.09,-0.04,1.53,-0.175 (inactive),-0.585 (inactive),2.05 (inactive),3.05,0.708 (inactive),0.276,0.931,0.377,-0.0493
CN(C)CCCNC(=O)[C@@H]1c2ccccc2C(=O)N(CC23CC4CC(CC(C4)C2)C3)[C@H]1c1ccc(CO)cc1,-0.782,1.13,0.0878,0.837,1.28,1.15,1.39,-1.92 (inactive),0.445,-0.128,1.53,-0.0129 (inactive),-7.98 (inactive),-2.06 (inactive),3.24,0.583 (inactive),-0.227,0.954,1.05,-0.0801
CCCCN1CC=CC23O[C@@H]4/C=C\CCC(C)OC(=O)C4[C@H]2C(=O)N(CCCCCCO)[C@@H]3C1=O (stereo not given in full),0.666,0.345,-0.0712,0.867,-0.625,0.272,1.59,0.189 (inactive),-0.213,-0.119,-0.969,-0.287 (inactive),-0.737 (inactive),0.045 (inactive),1.4,0.272 (inactive),-0.212,-0.806,-0.407,-0.313
